From PubChem BioAssay
Only some compounds are listed: those with a hit (about 0.77% of all), similar ones and a draw of the others.
RecA splice inh – Mtb RecA intein splicing inhibition; cell-free RecA intein splicing, fluorescence; inhibition, % (test concentration not listed); hit rate 0.75% among 290,000; AID 2221; in the data active means inhibition above about 30%; inconclusive means no clear call, values can overlap the other calls
UGM FP inh – blocks M. tuberculosis UGM enzyme | AID 504406 | purified UGM, fluorescence polarization probe displacement | hit rate 0.06% among 320,000 | P9WIQ1 | inhibition, % at 10 µM; in the data active means inhibition above about 10%, passing the limit was not always enough; inconclusive means no clear call, values can overlap the other calls
Target sequence (P9WIQ1 whole entry, looked up): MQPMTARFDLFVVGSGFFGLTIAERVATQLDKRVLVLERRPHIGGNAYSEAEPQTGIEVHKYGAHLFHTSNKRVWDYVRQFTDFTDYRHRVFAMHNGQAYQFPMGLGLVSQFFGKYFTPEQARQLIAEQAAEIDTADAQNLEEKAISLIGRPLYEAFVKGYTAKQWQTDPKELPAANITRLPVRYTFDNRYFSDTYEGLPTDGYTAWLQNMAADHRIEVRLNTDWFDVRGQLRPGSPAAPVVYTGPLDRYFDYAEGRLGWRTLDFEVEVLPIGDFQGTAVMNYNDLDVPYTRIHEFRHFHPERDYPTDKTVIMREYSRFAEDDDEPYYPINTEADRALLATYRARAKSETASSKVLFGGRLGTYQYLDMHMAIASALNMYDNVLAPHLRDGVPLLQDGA
Mtb betalactam – beta-lactam sensitization of Mtb H37Rv; AID 434955; inhibition, % at 25 µM; M. tuberculosis H37Rv growth with meropenem, percent inhibition; hit rate 0.27% among 330,000;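 further: growth measured after seven days incubation then overnight dye step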
Mtb hypoxia rep – Mtb hypoxia fluorescent reporter inhibition. M. tuberculosis hypoxia-regulated fluorescent reporter, fluorescence. fluorescence inhibition, % (concentration not given with the values). hit rate 0.1% among 300,000; in the data active means fluorescence inhibition mostly above about 23%, no sharp cut-off; inactive means mostly below about 17%
Rv3671c protease – inhibitors of M. tuberculosis serine protease Rv3671c; inhibition, % at 5.96 µM; hit rate 0.048% among 320,000; AID 2606; in the data active means inhibition above about 38%;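 further: extracellular domain of Rv3671c used as enzyme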
GFP chromo cs – counter-screen: blocks GFP chromophore formation | shares compounds with RecA splice inh | cell-free GFP chromophore formation, fluorescence | EC50, µM | hit rate 83% among 2,100 | AID 434968
Of the large screens only hits and unclear results are named; the others gave an inactive call (follow-up assays come after a bar, where shown). Unless noted, how the calls were made is not given here.

Cc1ccc(-n2nnc3c(SCC(=O)NCC4CCCO4)ncnc32)cc1 (configuration not stated)	RecA splice inh 40 | GFP chromo cs inactive
CCOc1ccc(CN2CCN(CC3=Cc4cccc(OC)c4OC3)CC2CCO)cc1 (configuration not stated)	RecA splice inh 42 | GFP chromo cs inactive
Cc1ccc(NC2=C/C(=N\S(=O)(=O)c3cccs3)c3ccccc3C2=O)c(C)c1	RecA splice inh 41 | GFP chromo cs 0.31
Cc1[nH]nc2c1C1(CCN(C(=O)c3ccccc3)CC1)C(C#N)=C(N)O2	RecA splice inh 78.6 | GFP chromo cs 12.5
CC1NC(=O)N(C)C2NC(=O)N(C)C(c3ccc([N+](=O)[O-])cc3)C12 (configuration not stated)	none (no result: RecA splice inh, UGM FP inh, Mtb betalactam, Rv3671c protease)
CCOC(=O)Cc1[nH]nc2c1C(c1ccoc1)C(C#N)=C(N)O2 (configuration not stated)	RecA splice inh 65 | GFP chromo cs 26
CCCCc1ccc(NC(=O)CSCc2cc(=O)[nH][nH]2)cc1	RecA splice inh 64 | GFP chromo cs 17
O=C1c2ccccc2-c2onc3ccc(N4CCCC4)c1c23	RecA splice inh 55 (no result: UGM FP inh, Mtb betalactam, Rv3671c protease) | GFP chromo cs 24
COC(=O)C1=C(c2ccccc2OCc2ccccc2)CC2CCC1N2C(=O)NCc1ccc(C(C)(C)C)cc1 (configuration not stated)	none (no result: RecA splice inh, UGM FP inh, Mtb betalactam, Rv3671c protease)
CCC(C)CCN1C(Nc2ccccc2)=NCC1C (configuration not stated)	none (no result: RecA splice inh, UGM FP inh, Mtb betalactam, Rv3671c protease)
CC=C(C)C(=O)NCCN1C2=NCC(Cc3ccccc3)N2CC1Cc1ccc(O)cc1 (configuration not stated)	none (no result: RecA splice inh, UGM FP inh, Mtb betalactam, Rv3671c protease)
CC(=O)CC1c2ccccc2S(=O)(=O)N1C1CCCCC1 (configuration not stated)	none (no result: RecA splice inh, UGM FP inh, Mtb betalactam, Rv3671c protease)
CCCCCCn1c(N2CCC(C(N)=O)CC2)nc2c1c(=O)n(C)c(=O)n2C	RecA splice inh 47 (no result: Mtb hypoxia rep) | GFP chromo cs inactive
Cc1cc(=O)n(-c2ccc(C(=O)O)cc2)[nH]1	RecA splice inh 93.9 | GFP chromo cs 2.83
CCN1C(=O)C2C(c3ccc(-c4ccc(C(C)=O)cc4)cc3)N[C@@](Cc3ccccc3)(C(=O)OC)C2C1=O (some centres not stated)	none (no result: RecA splice inh, UGM FP inh, Mtb betalactam, Rv3671c protease)
CCOC(=O)C1C2COc3cc(OC)ccc3C2N2C(=O)N(c3ccc(OC)cc3)C(=O)[C@]12C (some centres not stated)	none (no result: RecA splice inh, UGM FP inh, Mtb betalactam, Rv3671c protease)
Cn1c(SCC(=O)NCc2ccc(F)cc2)nc2ccccc21	RecA splice inh 31 | GFP chromo cs inactive
CNCC1Oc2c(NS(=O)(=O)c3ccc(F)cc3)cccc2C(=O)N(C(C)CO)CC1C (configuration not stated)	none (no result: RecA splice inh, UGM FP inh, Mtb betalactam, Rv3671c protease)
O=C(CN1C(=O)S/C(=C\C=C\c2ccccc2)C1=O)Nc1ccc(C(=O)O)cc1	RecA splice inh 35 | GFP chromo cs inactive
Cc1ccc2c(c1)C1C(CO2)C(c2ccccc2)[C@]2(C)C(=O)N(Cc3ccco3)CC(=O)N12 (some centres not stated)	none (no result: RecA splice inh, UGM FP inh, Mtb betalactam, Rv3671c protease)
O=C(O)CC1c2cc(F)ccc2S(=O)(=O)N1C1CCCC1 (configuration not stated)	none (no result: RecA splice inh, UGM FP inh, Mtb betalactam, Rv3671c protease)
Cc1ccc(CSCC2Nc3ccc(C(=O)N4CCN(c5cccc(C)c5)C(C)C4)cc3NC2=O)cc1 (configuration not stated)	none (no result: Mtb hypoxia rep)
CC(C)Cc1ccc(-c2cc(=O)[nH][nH]2)cc1	RecA splice inh 92 | GFP chromo cs 2.6
Cc1ccc(S(=O)(=O)c2c(N)n(CCC(C)C)c3nc4ccccc4nc23)cc1	RecA splice inh 84.5 | GFP chromo cs 10.9
O=[N+]([O-])c1c(Nc2ccccc2O)cc(Cl)c2nonc12	RecA splice inh 96 (no result: Rv3671c protease) | GFP chromo cs 1.5
O=C(O)c1cc(Nc2cc(Cl)c3nonc3c2[N+](=O)[O-])ccc1O	RecA splice inh 97 | GFP chromo cs 1.9
CCOC(=O)C1CCCN(C(=O)C2COc3ccccc3O2)C1 (configuration not stated)	none (no result: RecA splice inh, UGM FP inh, Mtb betalactam, Rv3671c protease)
Cc1cc(C(=O)COc2ccccc2C(N)=O)c(C)n1C	none
CSc1nc(N)c2c(n1)OC(N)=C(C#N)C2c1cccnc1 (configuration not stated)	none
CC(C)C(CN(N=O)C(Cc1ccccc1)CN(C)N=O)N(CCc1ccccc1)N=O (configuration not stated)	none (no result: RecA splice inh, UGM FP inh, Mtb betalactam, Rv3671c protease)
COc1ccc(Cn2c(O)c(/C=N/NC(=O)c3ccccc3O)c(=O)[nH]c2=O)cc1	RecA splice inh 31 | GFP chromo cs inactive
CC(NC(=O)c1nc[nH]c1C(=O)NCC(=O)OC(C)(C)C)C(=O)OC(C)(C)C (configuration not stated)	none (no result: RecA splice inh, UGM FP inh, Mtb betalactam, Rv3671c protease)
